DT40 TDP1 CPT – growth inhibition of DT40 Tdp1-/-;hTDP1 cells with camptothecin (screen for TDP1 inhibitors) | chicken DT40 Tdp1-/-;hTDP1 cells + 20 nM CPT, ATP luminescence, 48 h | AID 686979 | Potency, µM (doses to about 46.2 µM), for the others: top-dose activity change, negative = growth inhibition, actives largely listed as inhibitors | 420,000 tested, 12% active; further: potency means the concentration at half of the fitted maximal effect; nearly all actives have a fitted effect of over 55% in size
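Cell growth measured by CellTiter-Glo luminescence after a minimum 48 h, 37 C compound exposure with 20 nM CPT in Tdp1-knockout DT40 cells stably expressing hTDP1, seeded 400/well; qHTS titration format.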
TDP1 cell noCPT – qHTS for Inhibitors of human tyrosyl-DNA phosphodiesterase 1 (TDP1): qHTS in cells in absence of CPT. DT40 Tdp1-/- hTDP1 cells, no CPT, ATP luminescence, 48 h. Potency, µM (top dose mostly 46.2 µM), for inactives: top-dose activity change, negative = growth inhibition, hits mostly inhibitors. 420,000 tested, 15% active; further: potency means the concentration at half of the fitted maximal effect; nearly all actives have a fitted effect of over 55% in size
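No-CPT arm: Tdp1-/-;hTDP1 DT40 cells (400/well) plus compounds, incubated ≥48 hr at 37 °C. Readout CellTiter-Glo luminescence.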
IL-1B inflam inh – inhibitors of inflammasome signaling (IL-1 beta secretion); THP-1 LPS/ATP IL-1B secretion, AlphaLISA, 16 h; hits give low values; activity change, % at 57.5 µM; 360,000 tested, 4.7% active; AID 743279; in the data active means activity change below about -50%; inconclusive means mostly about -30% to -49%
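Secreted IL-1B measured by AlphaLISA bead assay after 16 h compound exposure of THP-1 cells; compounds (final up to 57.5 uM) added 1 h before LPS (250 ng/mL) and ATP (1.25 mM) stimulation; lower signal means less secretion.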
HT1080NT lethal – kills 2HG-producing HT-1080-NT fibrosarcoma cells; HT-1080-NT fibrosarcoma viability, CellTiter-Glo ATP luminescence, 48 h; Potency, µM (highest dose often 46.1 µM), without a hit: at the top dose activity, negative = less viability, hits mostly cytotoxic; 360,000 tested, 1.6% active; AID 686970;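 further: NT is the 2HG producing partner of a matched IDH1 knockdown line; potency means the concentration at half of the fitted maximal effect; 0% = DMSO-treated cells and -100% = media-only wells without cells; nearly all actives have a fitted effect of over 55% in size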
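Viability by CellTiter-Glo luminescence after 48 h compound exposure at 37C of HT-1080-NT cells (750/well, RPMI, 5% FBS). % activity scaled between DMSO wells and medium-only wells, then curve-fitted and categorized by curve class.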
HT1080 IDH1KD tx – toxicity to HT-1080 IDH1 knockdown cells (counter line) | HT-1080 IDH1 knockdown viability, ATP luminescence, 48 h | Potency, µM (titrated, usually from 46.1 µM), for inactives: top-dose activity, negative = toxicity, actives largely listed as cytotoxic | 360,000 tested, 2% active;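 further: potency means the concentration at half of the fitted maximal effect; 0% = DMSO wells and -100% = cell-free medium wells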
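Using the IDH1-knockdown HT-1080 line run in the same batch and compound series as the NT line, viability after 48 h at 37 °C was determined by CellTiter-Glo luminescence and expressed as % activity.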
An asterisk follows results filed as active; i = inactive; ? = inconclusive; · = no result given; [ ] = dose if it differs, or a comment. Compounds with a hit are over-represented: about 19% of the library has one in this group of screens. Unless noted, the call rests on the fitted dose curve; in most records, active means well fitted curve in the direction sought with a large enough effect; inconclusive means small, poorly fitted or top-dose-only effect, or another doubt; inactive means no such curve, though single readings can be large; an effect the other way counts as inactive or inconclusive. Unless noted, on the % scale 0 is the no-effect control and ±100 the full control effect.

SMILES	DT40 TDP1 CPT	TDP1 cell noCPT	IL-1B inflam inh	HT1080NT lethal	HT1080 IDH1KD tx
COc1ccc(NC(=O)C(=O)NCc2ccco2)c(OC)c1	-28%	-24%	·	·	·
COc1ccc(-c2c(-c3cccc(C)c3)oc3ccc(-c4ccc5c(c4)OCO5)cc23)cn1	?	8.2µM*	-7	15%	8%
COc1ccccc1CNC(=O)CCS(=O)(=O)c1ccc2c(c1)CC(C)N2C(=O)C1CC1 (stereo unspecified)	21µM*	23µM*	-11	6%	5%
[O-][N+](=Cc1ccccc1)c1ccc(Cl)cc1	6.5µM*	21µM*	-10	-1%	-2%
N#CC(C(=O)NCCc1ccccc1)c1nc2ccccc2nc1N1CCOCC1 (stereo unspecified)	16µM*	?	-8	19%	11%
COc1ccc(S(=O)(=O)NCc2ccc(C(=O)NCCCN3CCCC(C)C3)cc2)cc1 (stereo unspecified)	?	-11%	-52*	12%	3%
Cc1ccc(NC(=O)CSCC(=O)OCc2cc(=O)oc3cc(O)ccc23)c(C)c1	12%	-28%	38	13%	14%
Cc1nnc(SCC(=O)N2c3ccccc3C(C)(c3ccccc3)CC2(C)C)s1 (stereo unspecified)	16µM*	12µM*	-76*	-18%	-11%
CCOc1ccc(S(=O)(=O)n2nc(C)cc2C)cc1	15%	-3%	-3	9%	16%
COc1cccc(-c2cncnc2NCc2cccnc2)c1	-10%	-26%	·	·	·
O=C(/C=C/c1ccc(F)cc1)NCC1(c2ccccc2)CCOCC1	?	?	-5	0%	10%
CCCN1CCC(NC(=O)c2cccc(Oc3ccccc3)c2)CC1	?	23µM*	i	-3%	-1%
O=C(NCC1CCCO1)c1ccc2c(c1)C(=O)N(c1cccc([N+](=O)[O-])c1)C2=O (stereo unspecified)	-10%	-16%	5	0%	14%
COc1cccc(CNC(=O)c2c(C)oc3ncnc(N4CCOCC4)c23)c1	14%	-1%	·	·	·
O=C(c1ccc(C#CC2(O)CCCCC2)cc1)N1CCN(C(c2ccccc2)c2ccccc2)CC1	?	?	-58*	?	-15%[9.24 µM]
CCOC(=O)C1(Cc2ccc(Cl)cc2)CCN(C(=O)c2cnc(C)cn2)CC1	?	23µM*	32	0%	-4%
Cc1ccccc1CNC(=O)Cn1c(=O)c2cccn2c2cccnc21	-2%	?	·	·	·
CCNC(=O)COC(=O)c1cc(-c2ccc(OC)cc2)nc2ccccc12	?	?	-6	2%	-21%
C[N+]1=C(/C=C/Nc2ccccc2Cl)C(C)(C)c2ccccc21	23µM*	12µM*	-6	-3%	-11%
O=C1COc2ccc(-c3csc(-c4ccc(F)cc4)n3)cc2N1	?	-11%	·	·	·
C/C(=N\NC(=S)Nc1ccccc1C)C1Cc2ccccc2C(=O)O1 (stereo unspecified)	?	6.5µM*	1	-10%	-20%
COc1cccc(N2CCN(S(=O)(=O)c3cc(-c4cc(C)no4)ccc3C)CC2)c1	?	18µM*	·	·	·
Cc1cccc(CSC2=CS(=O)(=O)c3ccccc3N2)c1	?	23µM*	-5	-9%	-14%
CCN(CC(=O)Nc1c(F)cccc1F)C(=O)c1cc(-c2cccs2)nn1-c1ccccc1	?	18µM*	-13	8%	1%
Cc1nc(-c2ccc(S(=O)(=O)Oc3ccccc3Cl)s2)cs1	?	?	?	-9%	-13%
SMILES	DT40 TDP1 CPT	TDP1 cell noCPT	IL-1B inflam inh	HT1080NT lethal	HT1080 IDH1KD tx
NC(=S)N/N=C/c1ccccc1	-2%	-23%	15	6%	-1%
Cn1cc(SCC(=O)N2CCN(c3ccccc3)CC2)c2ccccc21	21µM*	?	-2	-10%	0%
CCOc1ncccc1C(=O)OCC(=O)NC1CCCCC1	18%	11%	15	8%	2%
CCN1C(=O)c2ccccc2S(=O)c2ccc(C(=O)N3CCN(c4cccc(C)c4)C(C)C3)cc21 (stereo unspecified)	?	16µM*	·	·	·
Cc1c(CCNC=O)cc(C)c2c3c(oc12)CCCC3	-60%	?	0	0%	0%
Cc1cc(C)cc(OCCNC(=O)c2cc(S(=O)(=O)N3CCOCC3)ccc2F)c1	?	?	-7	?	?
Cc1cc(S(=O)(=O)n2ccnc2C(C)C)cc([N+](=O)[O-])c1C	2%	-3%	·	·	·
COc1cccc(-c2nnc3sc(C4CCCCC4)nn23)c1	18µM*	21µM*	-93*	1%	-6%
Cc1cccc(C(=O)N2CCc3cc(CNS(=O)(=O)c4ccc(F)c(Cl)c4)ccc32)c1	1.6µM*	1.2µM*	·	·	·
Cn1cc(Br)c(-c2cccc(NC(=O)CC(C)(C)CC(=O)O)c2)n1	-8%	-25%	27	?	6%
O=C(Nc1cccc(C(F)(F)F)c1)c1ccc2c(c1)nnn2C1CCCC1	?	8.2µM*	·	·	·
Cc1cc(Cl)ccc1NS(=O)(=O)c1c(C(=O)N2CCCCCC2)c(C)n(C)c1C	?	21µM*	·	·	·
Cc1ccc2c(=O)cc(C(=O)Nc3ccc(S(=O)(=O)Nc4nc(C)cc(C)n4)cc3)oc2c1	-9%	-26%	·	·	·
N#Cc1ccc(CSc2nnc(-c3ccncc3)n2CCc2ccccc2)cc1	-27%	?	16	23µM*	?
COC(=O)[C@]12CCCCC=C1N(Cc1ccccc1)C(=O)[C@H](CC(=O)NCc1cccc(C(F)(F)F)c1)C2	?	?	-18	?	?

Assay outcomes deposited in PubChem by National Center for Advancing Translational Sciences (NCATS).
